Laboratory results as given in PubChem BioAssay AID1508635 (National Center for Advancing Translational Sciences (NCATS), 2021).
Records with an inconclusive call do not appear. Active and inactive are the calls of the source. Calls come from the whole dose curve; as a rule, active = well fitted inhibition curve with a large enough effect; inconclusive = small, poorly fitted or top-dose-only effect; inactive = no such curve, though single readings can be large or run the other way. Numbered stars: 1 amine (or outer) side, 2 acyl side, 3 side chain; on linkers, the order of the positions; unused ones are H or OH. Square brackets hold non-standard residues; d marks the D form. Peptide text beside a SMILES is read from it. X1 = O=C([C@@H](CC(O)CCl)O[*:1])[*:2]; aIle = CC[C@@H](C)[C@H](N)C(=O)O; NMeV = CN[C@H](C(=O)O)C(C)C; NMeA = CN[C@@H](C)C(=O)O; βAla = NCCC(=O)O

The compounds below were run on zebrafish Abcb4 (ABCB1 homolog) (assay: qHTS for characterization and localization of zebrafish homologs of the human ABCB1 multidrug transporter: ABCB4 transfected cells). Settings: CellTiter-Glo viability luminescence, 72 h; series mostly up to 15.2 µM.
Source text: The zebrafish has emerged as a potential model to study the blood-brain barrier (BBB) given its similarities with mammalian systems. However, little information has been available with regard to homologous ATP-binding cassette transporters expressed at the zebrafish BBB. Two transporters that are highly expressed at the human BBB are P-glycoprotein (P-gp, encoded by the ABCB1 gene) and ABCG2 (encoded by the ABCG2 gene). In this study, we focus on characterization of P-gp homologs in the zebrafish, which has two genes that are homologous to human ABCB1 - abcb4 and abcb5. We generated stably-transfected cell lines to determine their substrate specificities. […] Zebrafish abcb4 also colocalized with claudin 5 expression in brain endothelial cells.
A high-throughput screen was performed as previously described on empty vector transfected cells, P-gp-overexpressing MDR-19 cells and cells transfected with full-length zebrafish abcb4 (ZF Abcb4) or abcb5 (ZF Abcb5). Briefly, cells were plated into 1536-well plates at a density of 500 cells/well in 5 uL media. P-gp substrate compounds (approximately 90) selected from our previous study were then added at varying concentrations using a 1536-head pin tool (Kalypsis, San Diego, CA) and plates were incubated at 37C in 5% CO2 for 72 h. CellTiter-Glo reagent (Promega) was dispensed into the wells, incubated for 5 min and luminescence was read on a ViewLux instrument (Perkin-Elmer).
Cytotoxic compounds were defined as those that yielded a curve class of -1.1, -1.2, -2.1, -2.2, -2.3, or -2.4, a maximum response of >50% and an AC50 of < 10 uM. All compounds from screening analysis were tested in Vector (empty vector control), MDR-19 (P-gp overexpressing), zebrafish abcb4 (ZF Abcb4) and abcb5 (ZF Abcb5) expression cell lines.
1. Tobie D Lee, Olivia W Lee, Kyle R Brimacombe, Lu Chen, Rajarshi Guha, Sabrina Lusvarghi, Bethilehem G Tebase, Carleen Klumpp-Thomas, Robert W Robey, Suresh V Ambudkar, Min Shen, Michael M Gottesman, Matthew D Hall. A High-Throughput Screen of a Library of Therapeutics Identifies Cytotoxic Substrates of P-glycoprotein. […]

Q: Which Potency does the source give for CC[C@@H](C)[C@@H]1NC(=O)[C@@H]2CCCN2C(=O)[C@@H](CC(O)CCl)OC(=O)CCNC(=O)[C@H](C)N(C)C(=O)[C@H](C(C)C)N(C)C1=O (stereo partly drawn) (cyclo([NMeA][βAla][X1]P[aIle][NMeV])) here?
A: inactive

Q: How did the Potency turn out when C=CCON=C(C[C@H]1O[C@@H]2O[C@]3(C)CC[C@@H]4[C@H](C)CC[C@@H]([C@H]1C)[C@@]24OO3)[C@H]1O[C@@H]2O[C@]3(C)CC[C@H]4[C@H](C)CC[C@@H]([C@@H]1C)[C@@]24OO3 was run?
A: 1870 nM (active)

Q: For C[C@@H]1[C@@H](CC(C[C@H]2O[C@@H]3O[C@]4(C)CC[C@@H]5[C@H](C)CC[C@@H]([C@H]2C)[C@@]35OO4)C[S+](=O)([O-])c2ccc(COC(=O)N(C)C)cc2)O[C@@H]2O[C@]3(C)CC[C@H]4[C@H](C)CC[C@@H]1[C@@]24OO3 (stereo partly drawn), which Potency is on record?
A: 2350 nM (active)
